Records with an inconclusive call do not appear. Where a call stands in place of a potency, no number is given. Active and inactive are the calls of the source. Calls come from the whole dose curve; as a rule, active = well fitted curve in the direction sought with a large enough effect in the repeat runs; inconclusive = weak or mixed curves; inactive = no such curve, though single readings can be large; an effect the other way counts as inactive or inconclusive.

One assay in a line: qHTS RealTime-Glo MT Cell Viability Assay in HepG2 cells - 32 hour (AID 1224877). Note: nearly all actives have a fitted effect of over 55% in size. Note: potency is the fitted concentration of half-maximal effect. Conditions: RealTime-Glo luminescence; series mostly up to 76.8 µM. The essentials: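 Cell number in HepG2 cultures estimated from NanoLuc luminescence generated by metabolic reduction of a prosubstrate by living cells. The homogeneous, nonlytic format allowed repeated reads at 0, 8, 16, 24, 32 and 40 h of compound exposure.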
In general terms: Quantitative high-throughput screening tests each substance at several concentrations.
In the case of `O=C1CCCCCCCCCCCCCC1`, the Potency result is “inactive”.
With `c1ccc2c(c1)-c1ccc3ccc4cccc5cc-2c1c3c45`, the Potency result is “inactive”.
For `CCOc1ccc([N+](=O)[O-])cc1`, the Potency result was “inactive”.
On the same count and under the same terms, then `Cc1cc(Br)ccc1NC(=O)CCl`, with 43.6 µM (active); and `c1ccc2cc3c4ccccc4c4ccccc4c3cc2c1`, with “inactive”.
On the same count and under the same terms, then `O=C1CCC/C=C\CCCCCCCCCC1`, with “inactive”; and `COc1c(Br)cc(Br)c(C)c1Br`, with “inactive”; and `c1ccc(C[P+](c2ccccc2)(c2ccccc2)c2ccccc2)cc1`, with “inactive”.
On to `CCCCCCCC/C=C\CCCCCCCC(=O)N(CCO)CCO`, for which the Potency result is “inactive”.
As for `O=S(=O)(c1ccc(OCc2ccccc2)cc1)c1ccccc1O`, the Potency result is “inactive”.
In the case of `CC1=C(/C=C/C(C)=C/C=C/C(C)=C\C(=O)O)C(C)(C)CCC1`, the Potency entry was “inactive”.
For the compound `CC(C)(C)c1ccc(OC2CCCCC2O)cc1` (stereo unspecified), the Potency result was “inactive”.
Consider `CCCCCCCCCCCCCCCCC(C(=O)O)C(O)(CC(=O)O)C(=O)O` (stereo unspecified), for which the Potency result was “inactive”.
For the compound `CCCC(=O)c1cc(O)c(O)cc1O`, the Potency result was “inactive”.
`Cc1c[nH]c(=O)[nH]c1=O`: the Potency entry was “inactive”.

Another assay is described as follows: A CellTox Green Cytotoxicity Assay to monitor cytotoxicity in HepG2 cells - 24 hour (AID 1224878). Note: nearly all actives have a fitted effect of over 45% in size. Note: potency is the fitted concentration of half-maximal effect. Conditions: CellTox Green fluorescence; series mostly up to 76.8 µM. In a few lines:
(§1)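 Read-out is fluorescence of a cyanine dye excluded from live cells that stains DNA of dead HepG2 cells, with signal proportional to cytotoxicity. Plates were read at 0, 8, 16, 24, 32 and 40 h after compound addition.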
As to `COc1cc(/C=C/C(=O)CC(=O)/C=C/c2ccc(O)c(OC)c2)ccc1O`, the Potency was 49.3 µM (active).
For the compound `NCc1cccc(C2CCN(C(=O)c3ccc(C#Cc4ccccc4F)o3)CC2)c1`, the Potency is 38.9 µM (active).
With `C=CCc1cc(S(=O)(=O)c2ccc(O)c(CC=C)c2)ccc1O`, the Potency entry is “inactive”.
Still for that read-out and setting: then `CN(C/C=C/c1ccccc1)Cc1cccc2ccccc12`, with 23.9 µM (active).
In the case of `CC(=O)[C@]1(O)Cc2c(O)c3c(c(O)c2[C@@H](O[C@H]2C[C@H](N)[C@H](O)[C@H](C)O2)C1)C(=O)c1ccccc1C3=O`, the Potency is 23.9 µM (active).
Turning to `COc1cc([C@@H]2c3cc4c(cc3[C@@H](O[C@@H]3O[C@@H]5CO[C@@H](C)O[C@H]5[C@H](O)[C@H]3O)[C@H]3COC(=O)[C@H]23)OCO4)cc(OC)c1O`, the Potency was 48.4 µM (active).
In the case of `N#Cc1ccc(C/C(=N/NC(=O)Nc2ccc(OC(F)(F)F)cc2)c2cccc(C(F)(F)F)c2)cc1`, the Potency result was “inactive”.
Still for that read-out and setting: the entry for `O=C(CCCCCCCCc1cccnc1)N1CCC(C=C(c2ccccc2)c2ccccc2)CC1` is “inactive”; for `CCCCC/C=C\C=C\C(=O)OCC` it is 22.8 µM (active).
Consider `Clc1nc(C(Cl)(Cl)Cl)c(Cl)c(Cl)c1Cl`, for which the Potency is 43.6 µM (active).
Consider `CC(O)(c1ccc(Cl)cc1)c1ccc(Cl)cc1`, for which the Potency was 49 µM (active).

The nature of the next assay: A CellTox Green Cytotoxicity Assay to monitor cytotoxicity in HepG2 cells - 40 hour (AID 1224879). Note: nearly all actives have a fitted effect of over 40% in size. Note: potency is the fitted concentration of half-maximal effect. The note with it: CellTox Green fluorescence; series mostly up to 76.8 µM. The essentials:
as §1
In the case of `O=C1OC(O)C(C(Cl)Cl)=C1Cl` (stereo unspecified), the Potency is 35.7 µM (active).
Turning to `COc1cc(/C=C/C(=O)CC(=O)/C=C/c2ccc(O)c(OC)c2)ccc1O`, the Potency was 19.6 µM (active).
The same measure, in the same setting: the figure for `O=C(Cl)c1ccc(Cl)cc1Cl` is 54.9 µM (active); for `c1ccc2c(c1)-c1ccc3ccc4cccc5cc-2c1c3c45` it is 9.52 µM (active); for `NCc1cccc(C2CCN(C(=O)c3ccc(C#Cc4ccccc4F)o3)CC2)c1` it is 43.6 µM (active).
`CN(C/C=C/c1ccccc1)Cc1cccc2ccccc12`: the Potency was 21.3 µM (active).
On the same count and under the same terms, then `COc1cc([C@@H]2c3cc4c(cc3[C@@H](O[C@@H]3O[C@@H]5CO[C@@H](C)O[C@H]5[C@H](O)[C@H]3O)[C@H]3COC(=O)[C@H]23)OCO4)cc(OC)c1O`, with 48.4 µM (active).
The same measure, in the same setting: then `CCCCC/C=C\C=C\C(=O)OCC`, with 36.1 µM (active); and `CCCC(=O)c1cc(O)c(O)cc1O`, with “inactive”.
`CC(O)(c1ccc(Cl)cc1)c1ccc(Cl)cc1`: the Potency is 49 µM (active).

The nature of a further assay: qHTS RealTime-Glo MT Cell Viability Assay in HEK293 cells - 0 hour (AID 1224880). Note: top concentration of the series differs between compounds; nearly all actives have a fitted effect of over 45% in size. Conditions: RealTime-Glo luminescence; series mostly up to 76.8 µM. The essentials:
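Cells were seeded together with NanoLuc luciferase and a prosubstrate that viable cells reduce to a luciferase substrate. After a 5 h incubation at 37 C/5% CO2, compounds were added and luminescence was measured repeatedly during 40 h of treatment.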
Turning to `Cc1ccc(Cl)c(N)c1Cl`, the Potency result is “inactive”.
Take `O=C1CCCCCCCCCCCCCC1`: the Potency result was “inactive”.
Take `O=C1OC(O)C(C(Cl)Cl)=C1Cl` (stereo unspecified): the Potency entry was “inactive”.
Consider `O=C(Cl)c1ccc(Cl)cc1Cl`, for which the Potency entry was “inactive”.
Take `c1ccc2c(c1)-c1ccc3ccc4cccc5cc-2c1c3c45`: the Potency result was “inactive”.
The same measure, in the same setting: then `CCOc1ccc([N+](=O)[O-])cc1`, with “inactive”.
In the case of `Cc1cc(Br)ccc1NC(=O)CCl`, the Potency result is “inactive”.
Still for that read-out and setting: the entry for `CN(C/C=C/c1ccccc1)Cc1cccc2ccccc12` is “inactive”; for `CCCCCCCC1CCC(=O)O1` (stereo unspecified) it is “inactive”; for `CC(=O)[C@]1(O)Cc2c(O)c3c(c(O)c2[C@@H](O[C@H]2C[C@H](N)[C@H](O)[C@H](C)O2)C1)C(=O)c1ccccc1C3=O` it is “inactive”.
For the compound `O=C1Cc2ccccc2C1`, the Potency entry is “inactive”.
For `O=C(CCN1CCC(c2ccccc2)C1)c1ccc2c(c1)OCCO2` (stereo unspecified), the Potency entry is “inactive”.
Consider `O=C1CCC/C=C\CCCCCCCCCC1`, for which the Potency entry was “inactive”.
Consider `COc1cc([C@@H]2c3cc4c(cc3[C@@H](O[C@@H]3O[C@@H]5CO[C@@H](C)O[C@H]5[C@H](O)[C@H]3O)[C@H]3COC(=O)[C@H]23)OCO4)cc(OC)c1O`, for which the Potency result is “inactive”.
With `N#Cc1ccc(C/C(=N/NC(=O)Nc2ccc(OC(F)(F)F)cc2)c2cccc(C(F)(F)F)c2)cc1`, the Potency result was “inactive”.
In the case of `O=C(CCCCCCCCc1cccnc1)N1CCC(C=C(c2ccccc2)c2ccccc2)CC1`, the Potency entry was “inactive”.
Regarding `c1ccc(C[P+](c2ccccc2)(c2ccccc2)c2ccccc2)cc1`, the Potency result was “inactive”.
For the compound `CCCCCCCC/C=C\CCCCCCCC(=O)N(CCO)CCO`, the Potency entry is “inactive”.
On the same count and under the same terms, then `O=S(=O)(c1ccc(OCc2ccccc2)cc1)c1ccccc1O`, with “inactive”.
Regarding `CC1=C(/C=C/C(C)=C/C=C/C(C)=C\C(=O)O)C(C)(C)CCC1`, the Potency result is “inactive”.
On to `CC(C)(C)c1ccc(OC2CCCCC2O)cc1` (stereo unspecified), for which the Potency entry is “inactive”.
For the compound `CCCCCCCCCCCCN1CCCC1=O`, the Potency entry is “inactive”.
For the compound `CCCCCCCCCCCCCCCCCCNC(=O)OC1CCN(C(=O)OC[C@H](COC(=O)N(Cc2cccc[n+]2CC)C(=O)c2ccccc2OC)OC)CC1`, the Potency result is “inactive”.
Consider `COc1ccc2ccccc2c1`, for which the Potency result was “inactive”.
The same measure, in the same setting: the entry for `CCCC(=O)c1cc(O)c(O)cc1O` is “inactive”.
Same read-out and setting: the entry for `O=C(Nc1ccccc1)c1cc(Cl)ccc1O` is “inactive”; for `Clc1nc(C(Cl)(Cl)Cl)c(Cl)c(Cl)c1Cl` it is “inactive”; for `CC(O)(c1ccc(Cl)cc1)c1ccc(Cl)cc1` it is “inactive”.
As for `CC(=O)N(C)C`, the Potency entry was “inactive”.
`Cc1c[nH]c(=O)[nH]c1=O`: the Potency result was “inactive”.

The values above are taken from PubChem BioAssay (Tox21).
